The nature of assay [1]: qHTS assay to identify small molecule antagonists of the estrogen receptor alpha (ER-alpha) signaling pathway using the BG1 cell line in the presence of 0.1 nM 17-beta-estradiol - cell viability counter screen (AID 1259241). Also: nearly all actives have a fitted effect of over 40% in size. A digest of the protocol: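 Live-cell protease activity (CellTiter-Fluor fluorescence, 30 min) was read in the same wells after VM7Luc4E2 cells had been exposed to compounds with 0.1 nM 17beta-estradiol for 22 hr at 37C.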
Background: Quantitative high-throughput screening tests each substance at several concentrations.

A short description of assay [2]: qHTS assay to identify small molecule antagonists of the androgen receptor (AR) signaling pathway using the MDA cell line in the presence of 0.5 nM R1881 - cell viability counter screen (AID 1259242). Also: nearly all actives have a fitted effect of over 45% in size. Summed up:
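Concentration-response screen of compounds for toxicity in MDA-kb2 reporter cells: 16 hr at 37C with 0.5 nM R1881, endpoint live-cell protease fluorescence measured in the reporter wells.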

Assay [3] addresses Estrogen receptor (Homo sapiens) (UniProt P03372). The assay can be described thus: qHTS assay to identify small molecule antagonists of the estrogen receptor alpha (ER-alpha) signaling pathway using the BG1 cell line in the presence of 0.1 nM 17-beta-estradiol (AID 1259244). Also: nearly all actives have a fitted effect of over 50% in size. A digest of the protocol: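 Compounds were tested against 0.1 nM (final) 17beta-estradiol in VM7Luc4E2 cells, which express full-length ER-alpha and an ERE-luciferase reporter; luminescence was recorded following 22 h exposure.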

A short description of assay [4]: qHTS assay to identify small molecule phospholipidosis (PLD) inducers (AID 1259344; active = well fitted curve in the direction sought with a large enough effect; an effect the other way counts as inactive or inconclusive). Summed up:
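After 4 h attachment on collagen I, HepG2 cells were dosed with compound alongside LipidTOX Red, kept 24 h at 37 C, fixed, and imaged for lamellar phospholipid pits.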

Assay [5] in a line: qHTS assay to identify small molecule HDAC inhibitors (AID 1259364).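 Also: wild-type HCT-116 cells with endogenous class I/II HDAC activity; top concentration of the series differs between compounds; nearly all actives have a fitted effect of over 45% in size.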 Summed up:
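Screening used wild-type human colon HCT-116 cells incubated overnight, dosed with compounds for 2 hours, and assayed with a homogeneous luminogenic HDAC I/II reagent for 30 minutes at room temperature.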

A short description of assay [6]: qHTS assay to identify small molecule HDAC inhibitors - cell viability counter screen (AID 1259365). Also: series mostly up to about 92 µM; nearly all actives have a fitted effect of over 50% in size. Summed up: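 HCT-116 (wild type), 1,500 cells/well, overnight 37C/5% CO2; compound in DMSO 2hr; CellTiter-Glo 30min RT; luminescence read.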
Assay [7] can be described thus: qHTS assay to identify small molecule agonists of the sonic hedgehog signaling (Shh) pathway - cell viability counter screen (AID 1259366). Also: nearly all actives have a fitted effect of over 50% in size. A digest of the protocol:
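CellTiter-Fluor fluorescence read-out, 1 hr at 37C, added after 23hr compound exposure. Cells: 3T3 Gli1-Luc, an NIH/3T3 clone with stably integrated Gli1-Luc reporter, plated 4hr before compound.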

A short description of assay [8]: qHTS assay to identify small molecule antagonists of the sonic hedgehog signaling (Shh) pathway - cell viability counter screen (AID 1259367). Also: nearly all actives have a fitted effect of over 55% in size. A digest of the protocol:
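Conditioned medium drove Shh signaling in 3T3 Gli1-Luc cells exposed to compounds at 37C and 5% CO2. Viability was determined from CellTiter-Fluor fluorescence, with reagent incubated 1 hr after 23 hr of treatment.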

A short description of assay [9]: qHTS assay to identify small molecule agonists of the sonic hedgehog signaling (Shh) pathway (AID 1259368; calls by dose curve;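 also: NIH/3T3-derived 3T3Gli1-Luc cells carrying a stable Gli1-driven firefly luciferase reporter; series mostly up to about 92 µM; nearly all actives have a fitted effect of over 15% in size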). Summed up:
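Hedgehog pathway agonism scored by increased firefly luciferase luminescence in 3T3Gli1-Luc cells treated 24 hr at 37 C; detection used a 30 min room-temperature reagent incubation.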

The target in assay [10] is Estrogen receptor beta (Homo sapiens) (UniProt Q92731). The assay can be described thus: qHTS assay to identify small molecule agonists of the estrogen receptor beta (ER-beta) signaling pathway (AID 1259377; active = well fitted activation curve with a large enough effect in the signal ratio in the repeat runs, not every such curve was filed as active; the % refers to the signal ratio). Summed up: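 Beta-lactamase reporter readout: fluorescence of LiveBLAzer B/G FRET substrate after 2 h at room temperature, following 16 h compound treatment of ER-beta-UAS-bla HEK293T cells at 37C in 2% charcoal-stripped FBS medium.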
Estrogen receptor beta (Homo sapiens), sequence (Q92731 whole entry, looked up): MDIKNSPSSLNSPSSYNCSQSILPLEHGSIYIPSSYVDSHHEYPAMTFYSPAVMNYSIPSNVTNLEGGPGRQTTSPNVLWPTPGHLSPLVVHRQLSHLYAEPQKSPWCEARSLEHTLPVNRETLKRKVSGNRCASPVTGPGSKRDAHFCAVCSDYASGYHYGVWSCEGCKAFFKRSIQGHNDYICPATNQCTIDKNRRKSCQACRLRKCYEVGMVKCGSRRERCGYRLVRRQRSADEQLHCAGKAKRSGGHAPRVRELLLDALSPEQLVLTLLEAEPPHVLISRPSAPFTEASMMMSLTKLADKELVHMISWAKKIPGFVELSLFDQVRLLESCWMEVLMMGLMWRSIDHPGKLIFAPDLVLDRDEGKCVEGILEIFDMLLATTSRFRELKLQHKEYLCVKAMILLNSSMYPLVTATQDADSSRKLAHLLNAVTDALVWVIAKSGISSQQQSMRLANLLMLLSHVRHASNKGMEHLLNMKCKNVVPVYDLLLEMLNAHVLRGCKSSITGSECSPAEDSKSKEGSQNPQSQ

For assay [11] the target is unchanged. The experiment in a line: qHTS assay to identify small molecule antagonists of the estrogen receptor beta (ER-beta) signaling pathway (AID 1259378; active = well fitted inhibition curve with a large enough effect in the signal ratio in the repeat runs, not every such curve was filed as active; the % refers to the signal ratio). Summed up:
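ER-beta-UAS-bla HEK293T (GripTite) cells in 2% charcoal-stripped FBS medium were preincubated 6 hr at 37C, dosed with compound, then stimulated with 1 nM E2 (final) for 16 hr; beta-lactamase reporter read by B/G FRET fluorescence after 2 hr substrate loading.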

Assay [12] in a line: qHTS assay to identify small molecule agonists of the androgen receptor (AR) signaling pathway in the presence of an antagonist - cell viability counter screen (AID 1259379).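 Also: MDA-kb2 human breast cancer cells carrying an MMTV luciferase reporter; series mostly up to about 92 µM; nearly all actives have a fitted effect of over 25% in size.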 A digest of the protocol:
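MDA-kb2 viability measured by CellTiter-Fluor fluorescence in the same wells as the luciferase signal; nilutamide 3.0uM final; 15-point compound titration; 16 hr at 37C.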

Assay [13] is described as follows: qHTS assay to identify small molecule antagonists of the estrogen receptor beta (ER-beta) signaling pathway - cell viability counter screen (AID 1259382). Also: series mostly up to about 92 µM; nearly all actives have a fitted effect of over 55% in size. Summed up:
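Readout: luminescence, CellTiter-Glo, same wells as bla assay. System: ER-beta-UAS-bla GripTite HEK293T, 2% charcoal-stripped FBS. Exposure: compounds plus 1nM 17-beta-estradiol, 16 hr, 37C.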

Assay [14] deals with Estrogen receptor (Homo sapiens) (UniProt P03372). The experiment in a line: qHTS assay to identify small molecule agonists of the estrogen receptor alpha (ER-alpha) signaling pathway in the presence of an antagonist (AID 1259383; calls by dose curve; also: top concentration of the series differs between compounds; nearly all actives have a fitted effect of over 15% in size). Summed up: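 Quantitative HTS confirmation: compounds titrated at 15 concentrations onto estrogen-deprived VM7Luc4E2 cells carrying a four-ERE luciferase construct, with ICI-182,780 present at 10.0nM final. Signal is luminescence after 22hr exposure.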
Estrogen receptor (Homo sapiens), sequence (P03372 whole entry, looked up): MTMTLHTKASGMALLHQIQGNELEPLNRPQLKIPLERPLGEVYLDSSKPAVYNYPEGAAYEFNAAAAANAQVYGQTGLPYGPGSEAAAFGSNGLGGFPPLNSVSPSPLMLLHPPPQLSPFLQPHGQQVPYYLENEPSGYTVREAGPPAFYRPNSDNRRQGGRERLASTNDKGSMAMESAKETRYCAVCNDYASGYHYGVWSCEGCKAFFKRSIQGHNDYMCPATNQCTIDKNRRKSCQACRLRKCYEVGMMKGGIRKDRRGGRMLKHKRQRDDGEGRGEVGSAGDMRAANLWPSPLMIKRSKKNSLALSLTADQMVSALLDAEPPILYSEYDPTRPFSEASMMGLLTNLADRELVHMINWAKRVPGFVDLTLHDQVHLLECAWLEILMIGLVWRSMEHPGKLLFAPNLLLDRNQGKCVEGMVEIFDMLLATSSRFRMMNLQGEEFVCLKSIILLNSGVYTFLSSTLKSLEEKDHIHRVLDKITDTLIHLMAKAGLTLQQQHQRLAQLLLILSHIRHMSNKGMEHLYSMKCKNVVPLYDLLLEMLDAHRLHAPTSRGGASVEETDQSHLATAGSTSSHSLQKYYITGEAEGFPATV

The nature of assay [15]: qHTS assay to identify small molecule agonists or antagonists of the thyroid stimulating hormone receptor (TSHR) signaling pathway - wild type cell line counter screen (AID 1259384; calls by dose curve). Summed up: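 Wild-type HEK293 cells were plated 18 h at 37 C/5% CO2, pin-dosed with compound plus Ro20-1724 medium, held 30 min at room temperature, then given cAMP-d2 and anti-cAMP-cryptate; fluorescence was read after 1 h. Fifteen concentrations, triplicate.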

In assay [16] the target is Thyrotropin receptor (Homo sapiens) (UniProt P16473). The assay can be described thus: qHTS assay to identify small molecule antagonists of the thyroid stimulating hormone receptor (TSHR) signaling pathway (AID 1259385; calls by dose curve; also: nearly all actives have a fitted effect of over 20% in size). Summed up:
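TSHR-HEK293 cells were plated and held 18 h at 37C/5% CO2, then given compound plus Ro20-1724 and stimulated with TSH at 1.5 ng/mL final. After 30 min at room temperature, cAMP was detected with cAMP-d2/anti-cAMP-cryptate (1 h) by fluorescence.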

Assay [17] concerns the target Androgen receptor (Homo sapiens) (UniProt P10275). The experiment in a line: qHTS assay to identify small molecule antagonists of the androgen receptor (AR) signaling pathway using the MDA cell line in the presence of 0.5 nM R1881 (AID 1259243). Also: nearly all actives have a fitted effect of over 50% in size. Also: potency is read from the fitted curve at half-maximal effect. Summed up: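 With R1881 held at 0.5 nM (final), compound effects on MMTV-luciferase expression in MDA-kb2 cells were scored by luminescence after a 16 hr, 37C incubation.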

Assay [18] is described as follows: qHTS assay to identify small molecule agonists of the estrogen receptor beta (ER-beta) signaling pathway - cell viability counter screen (AID 1259380). Also: nearly all actives have a fitted effect of over 30% in size. Also: potency is read from the fitted curve at half-maximal effect. Summed up: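 Measured: luminescence from CellTiter-Glo after 30 min at room temperature, added to wells already read for the LiveBLAzer FRET reporter (2 hr substrate); ER-beta-UAS-bla HEK293T cells had 16 hr compound treatment at 37C, 5% CO2.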

The target in assay [19] is Androgen receptor (Homo sapiens) (UniProt P10275). The experiment in a line: qHTS assay to identify small molecule agonists of the androgen receptor (AR) signaling pathway in the presence of an antagonist (AID 1259381; calls by dose curve; also: nearly all actives have a fitted effect of over 15% in size). Summed up:
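Luminescent ONE-Glo read, 30min at room temperature, follows 16hr compound exposure (15 concentrations) of MDA-kb2 cells at 37C, 0% CO2, with nilutamide added at 3.0uM final.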

Assay [20] can be described thus: qHTS assay to identify small molecule antagonists of the sonic hedgehog signaling (Shh) pathway (AID 1259369; calls by dose curve; also: nearly all actives have a fitted effect of over 45% in size; also: potency is read from the fitted curve at half-maximal effect). Summed up: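 NIH/3T3 stable Gli1-Luc clone, 2,000 cells/well, 4hr settle; cpd + conditioned medium 24hr; Luc reagent 30min RT; luminescence.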

The values below come from PubChem BioAssay (Tox21).

Structures are written as SMILES. Where “and” joins values, the source holds several entries; their conditions need not be identical. Equal values may be shown once. Results filed as inconclusive are left out. More than one record can exist for a structure, and the calls need not agree. Calls of active or inactive are those of the source. Unless noted, calls follow the shape of the dose curve; as a rule, active = well fitted curve in the direction sought with a large enough effect in the repeat runs; inconclusive = weak or mixed curves; inactive = no such curve, though single readings can be large; an effect the other way counts as inactive or inconclusive.

Androgen receptor (Homo sapiens), sequence (P10275 whole entry, looked up): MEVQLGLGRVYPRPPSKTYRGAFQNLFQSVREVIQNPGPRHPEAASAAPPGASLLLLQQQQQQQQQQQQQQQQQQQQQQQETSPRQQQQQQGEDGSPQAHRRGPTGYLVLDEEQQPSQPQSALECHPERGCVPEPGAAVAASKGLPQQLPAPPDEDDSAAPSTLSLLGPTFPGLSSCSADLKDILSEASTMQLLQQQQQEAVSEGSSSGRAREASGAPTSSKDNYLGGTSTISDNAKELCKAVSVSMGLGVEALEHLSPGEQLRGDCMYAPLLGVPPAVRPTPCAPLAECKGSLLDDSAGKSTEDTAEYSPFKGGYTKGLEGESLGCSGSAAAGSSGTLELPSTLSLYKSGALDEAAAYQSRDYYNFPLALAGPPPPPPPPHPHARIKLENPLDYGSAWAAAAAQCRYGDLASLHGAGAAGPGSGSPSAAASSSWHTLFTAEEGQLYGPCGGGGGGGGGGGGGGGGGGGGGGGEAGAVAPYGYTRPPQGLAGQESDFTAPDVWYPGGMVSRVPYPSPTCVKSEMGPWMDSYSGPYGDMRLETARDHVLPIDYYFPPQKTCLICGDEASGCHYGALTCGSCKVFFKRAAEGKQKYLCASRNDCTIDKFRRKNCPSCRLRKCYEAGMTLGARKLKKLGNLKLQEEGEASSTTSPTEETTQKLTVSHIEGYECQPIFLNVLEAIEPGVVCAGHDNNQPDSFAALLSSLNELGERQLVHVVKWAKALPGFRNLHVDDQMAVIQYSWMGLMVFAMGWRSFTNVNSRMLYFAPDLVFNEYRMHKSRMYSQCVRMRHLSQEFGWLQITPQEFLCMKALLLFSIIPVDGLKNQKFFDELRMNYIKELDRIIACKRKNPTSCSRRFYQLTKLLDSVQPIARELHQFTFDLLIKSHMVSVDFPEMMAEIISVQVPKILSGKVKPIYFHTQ
Thyrotropin receptor (Homo sapiens), sequence (P16473 whole entry, looked up): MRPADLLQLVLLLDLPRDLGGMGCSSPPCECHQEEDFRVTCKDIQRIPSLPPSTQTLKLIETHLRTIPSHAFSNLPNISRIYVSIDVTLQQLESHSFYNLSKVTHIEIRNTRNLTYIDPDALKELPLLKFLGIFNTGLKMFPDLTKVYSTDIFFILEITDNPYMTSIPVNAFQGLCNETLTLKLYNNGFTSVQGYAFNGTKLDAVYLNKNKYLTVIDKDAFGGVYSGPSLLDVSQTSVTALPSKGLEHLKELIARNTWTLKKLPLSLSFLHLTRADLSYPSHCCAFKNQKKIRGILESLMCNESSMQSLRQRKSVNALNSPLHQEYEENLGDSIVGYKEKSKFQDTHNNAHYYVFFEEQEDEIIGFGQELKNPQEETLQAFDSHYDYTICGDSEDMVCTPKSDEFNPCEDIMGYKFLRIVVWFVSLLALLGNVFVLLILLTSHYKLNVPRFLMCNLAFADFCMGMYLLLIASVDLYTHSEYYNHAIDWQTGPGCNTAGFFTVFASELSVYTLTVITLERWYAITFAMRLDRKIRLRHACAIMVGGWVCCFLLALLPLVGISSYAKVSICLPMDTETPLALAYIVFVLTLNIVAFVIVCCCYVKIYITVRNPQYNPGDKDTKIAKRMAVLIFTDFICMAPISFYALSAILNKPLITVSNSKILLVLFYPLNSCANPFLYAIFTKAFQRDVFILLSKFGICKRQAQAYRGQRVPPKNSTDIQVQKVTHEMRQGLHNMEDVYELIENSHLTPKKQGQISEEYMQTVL

As for `COc1ccccc1O`, the Potency result in assay [1], in [2], in [3], in [4], in assay [5] and in [7] was “inactive” in each case. Moreover, the Potency result in [8], in assay [11], in assay [12], in [13], in assay [14] and in assay [15] was “inactive” throughout. In addition, the result in assay [6], in assay [9], in [10] and in [16] was inactive.
For the compound `COCC(C)N` (stereo not drawn), the Potency result in assay [1], in assay [2], in [17], in assay [3], in [5] and in assay [7] was “inactive” each time. Further, the Potency result in [8], in assay [11], in [12], in [18], in [13] and in assay [14] was “inactive” in each case. The Potency result in assay [15] was “inactive”. For the same compound, the outcome in [9], in assay [10], in assay [19] and in assay [16] was inactive.
As for `CC(O)COc1ccccc1` (stereo not drawn), the Potency entry in assay [1], in assay [2], in [17], in assay [4], in assay [5] and in assay [7] was “inactive” in each case. Besides, the Potency entry in assay [8], in assay [11], in [12], in assay [13] and in [15] was “inactive” each time. In addition, the outcome in [6], in assay [9], in assay [10], in assay [19] and in assay [16] was inactive.
As to `CCCCCCCCCCCCCC(=O)OC(C)C`, the Potency result in [1], in assay [2], in [17], in [3], in assay [4] and in assay [5] was “inactive” in each case. The Potency result in assay [8], in [20], in [11], in [12], in [18] and in assay [13] was “inactive” in each case. The Potency entry in assay [14] and in assay [15] was “inactive” throughout. Besides, the compound was called inactive in assay [6], in assay [9], in assay [10] and in [19].
For the compound `C[C@]12CC[C@@H]3c4ccc(O)cc4C[C@@H](CCCCCCCCCS(=O)CCCC(F)(F)C(F)(F)F)[C@H]3[C@@H]1CC[C@@H]2O` (stereo partly drawn), the Potency entry in assay [1], in [2], in assay [5], in assay [8], in [20] and in [12] was “inactive” each time. Moreover, in assay [15], the Potency entry is “inactive”. Moreover, the Potency in assay [17] was 8.41 µM (active); in [18], 9.68 µM (active) and 14.3 µM (active) and 8.41 µM (active). In addition, the result in assay [6], in assay [9], in [10], in [19] and in assay [16] was inactive.
Regarding `C1CNCCN1`, the Potency result in [1], in [2], in assay [3], in assay [4], in assay [5] and in assay [7] was “inactive” throughout. For the same compound, the Potency entry in assay [8], in assay [11], in assay [12], in [18], in [13] and in assay [14] was “inactive” in each case. Besides, the Potency entry in assay [15] was “inactive”. Also, the compound was called inactive in [6], in [9] and in [10]. In assay [20], the Potency is 5.61 µM (active) and inactive.
